Screening results deposited in PubChem BioAssay by National Center for Advancing Translational Sciences (NCATS).
This is a sample that favours compounds with a hit; in the whole collection about 19% have one here.
KB-3-1 tox: kills parental KB-3-1 adenocarcinoma cells; KB-3-1 viability, CellTiter-Glo ATP luminescence, 72 h; Potency, µM (series often up to 46.1 µM), most hits filed as cytotoxic; actives 1.4% (n = 400,000); AID 1347075; also: nearly all actives have a fitted effect of over 60% in size
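Cells are dispensed, compounds pinned in, plates held at 37 °C for 72 h, then CellTiter-Glo is added and luminescence read after 10 minutes. Cell line: parental KB-3-1 in phenol-red-free DMEM, 10% FBS.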
DT40 TDP1 CPT: growth inhibition of DT40 Tdp1-/-;hTDP1 cells with camptothecin (screen for TDP1 inhibitors); Potency, µM (series often up to 46.2 µM), usual class: inhibitors; actives 12% (n = 420,000); chicken DT40 Tdp1-/-;hTDP1 cells + 20 nM CPT, ATP luminescence, 48 h; also: nearly all actives have a fitted effect of over 55% in size
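Chicken DT40 Tdp1-/- cells stably complemented with human TDP1 were seeded at 400 cells/well in medium containing 20 nM camptothecin, exposed to pin-transferred compounds, and grown at 37 °C for at least 48 hr. Viability was read as ATP luminescence.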
DT40 TDP1 no CPT: qHTS for Inhibitors of human tyrosyl-DNA phosphodiesterase 1 (TDP1): qHTS in cells in absence of CPT; actives 15% (n = 420,000); DT40 Tdp1-/- hTDP1 cells, no CPT, ATP luminescence, 48 h; Potency, µM (doses to about 46.2 µM), most hits filed as inhibitors; also: nearly all actives have a fitted effect of over 55% in size
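Luminescent ATP content (CellTiter-Glo) served as the growth readout. Knockout chicken DT40 cells expressing human TDP1 were exposed to compounds without camptothecin for a minimum 48 hr at 37 °C.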
HT1080NT lethal: kills 2HG-producing HT-1080-NT fibrosarcoma cells; HT-1080-NT fibrosarcoma viability, CellTiter-Glo ATP luminescence, 48 h; Potency, µM (series often up to 46.1 µM), hits mostly cytotoxic; actives 1.6% (n = 360,000);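 also: NT is the 2HG producing partner of a matched IDH1 knockdown line; nearly all actives have a fitted effect of over 55% in size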
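A 48-hour cytotoxicity screen used HT-1080-NT cells plated 2 hours before compound delivery. ATP-based CellTiter-Glo luminescence measured viability, normalized to DMSO and no-cell controls.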
KB-V1 cytotox: KB-V1 MDR subline cytotoxicity; actives 3.4% (n = 400,000); KB-V1 MDR cells viability, CellTiter-Glo, 72 h; AID 1347076; Potency, µM (highest dose often 46.1 µM), hits mostly cytotoxic; also: nearly all actives have a fitted effect of over 60% in size
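Cytotoxicity toward P-gp-expressing KB-V1 cells was determined as loss of CellTiter-Glo luminescence after 72 h at 37 degrees C. Compounds were tested in quantitative HTS format across a concentration range, with curves fitted to normalized data.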
HT1080 IDH1KD tx: toxicity to HT-1080 IDH1 knockdown cells (counter line). HT-1080 IDH1 knockdown viability, ATP luminescence, 48 h. Potency, µM (doses to about 46.1 µM), actives largely listed as cytotoxic. actives 2% (n = 360,000)
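Viability of IDH1-knockdown HT-1080 fibrosarcoma cells was assessed by CellTiter-Glo after 48 h at 37 °C with titrated compound; concentration-effect curves were classified by fit quality and response size.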
Hits are given with their value; n = inactive; u = inconclusive; x = no result given; [ ] = dose if it differs, or a comment. Calls follow the shape of the dose curve; as a rule, active = well fitted curve in the direction sought with a large enough effect; inconclusive = small, poorly fitted or top-dose-only effect, or another doubt; inactive = no such curve, though single readings can be large; an effect the other way counts as inactive or inconclusive.

SMILES	KB-3-1 tox	DT40 TDP1 CPT	DT40 TDP1 no CPT	HT1080NT lethal	KB-V1 cytotox	HT1080 IDH1KD tx
COC(=O)c1cccc2c1-c1ccccc1/C2=N\NC(N)=O	n	u	14.6µM	n	n	n
COc1ccccc1NC(=O)C(=O)NCCC1CCCCN1S(=O)(=O)c1ccc(F)cc1 (stereo not given)	n	14.6µM	18.4µM	n	n	n
CC(=O)[C@H]1CC[C@H]2[C@@H]3CC=C4C[C@@H](O)CC[C@]4(C)[C@H]3CC[C@]12C	u	u	u	n	u	n
CCC(CO)Nc1ccn2nc(-c3cccc(Cl)c3)cc2n1 (stereo not given)	n	23µM	23µM	n	n	n
COc1ccc(NC(=O)CSc2ncc3c(n2)-c2ccccc2N(C)S3(=O)=O)cc1Cl	n	u	u	x	n	x
Cc1nc(-c2ccccc2)sc1C1(C)CC(c2c(Cl)cccc2Cl)=NO1 (stereo not given)	n	u	u	u	u	u
COc1cc(/C=C/C(C)=NNc2ccccc2)ccc1O	n	3.7µM	4.1µM	u	n	u
CNC(=S)N(Cc1ccc2c(c1)OCO2)C1CC(=O)N(c2ccc(F)cc2)C1=O (stereo not given)	u	u	20.6µM	n	16.4µM	n
CC(=O)NC(C)(c1ccccc1)c1nc(-c2cnc3ccccc3c2)cs1 (stereo not given)	n	u	15µM	n	n	n
CCOC(=O)N(NC(=O)C(O)(c1ccccc1)c1ccccc1)c1ccccc1	n	n	26µM	n	n	n
CCOC(=O)c1sc2nc(OCc3cccnc3)cc(C)c2c1N	n	u	u	n	u	n
COc1cc2c(cc1OC)C1Cc3ccc(OC)c(OC)c3CN1CC2 (stereo not given)	n	u	7.3µM	n	n	n
CCNc1ncc2nc(-c3ccc(Cl)cc3)c(=O)n(C)c2n1	x	n	n	x	x	x
Cc1cccc(C(=O)Nc2ccc3nc(SCC(=O)N4CCCC4)sc3c2)c1	x	u	16µM	x	x	x
COc1ccccc1C1CN(CC(=O)N2CCC(N3CCOCC3)CC2)Cc2ccccc2O1 (stereo not given)	x	n[9.04 µM]	n	x	x	x
CCN1CCc2c(OCC(=O)N3N=C(c4cccs4)CC3c3ccc(F)cc3)cccc2C1=O (stereo not given)	u	20.6µM	18.4µM	u	u	u
NCCCNc1ccc(Br)cn1	x	n	u	n	x	n
COc1cccc(CNC(=O)c2cnc3c(-c4ccc(F)cc4)c(C)nn3c2C)c1	n	n	n	x	n	x
CN1C2C=CC(=O)C1C1C(=O)N(c3ccccc3)C(=O)C12 (stereo not given)	u	18µM	18µM	u	u	u
CCn1c(SCC(=O)Nc2nc3ccc(C)cc3s2)nc2c(c1=O)SC(C)C2 (stereo not given)	n	16.4µM	10.3µM	n	n	n
COc1cc2c(c(OC)c1OC)-c1ccc(OC)c(=O)cc1[C@@H](N(C)CC#CCO)CC2	0.052µM	0.21µM	0.18µM	0.0073µM	u	0.16µM
CCOC(=O)Cc1c(C)nc2cc(-c3ccc(C(C)(C)C)cc3)nn2c1C	n	u	14.6µM	x	n	x
O=c1c2ccccc2nc2c3ccccc3c3nncn3n12	u	7.3µM	5.2µM	n	7.3µM	n
COc1ccccc1NC(=O)Cn1cnc2sc(C)c(S(=O)(=O)N3CCCCC3)c2c1=O	n	n	n	n	9.2µM	n
Cc1ccc2c(c1)c(=O)c(C(=O)c1ccncc1)cn2CC(=O)Nc1c(C)cccc1C	x	n	n	x	x	x
SMILES	KB-3-1 tox	DT40 TDP1 CPT	DT40 TDP1 no CPT	HT1080NT lethal	KB-V1 cytotox	HT1080 IDH1KD tx
O=C(c1[nH]c(C(F)(F)F)nc1-c1ccccc1)N1CCN(c2ccncc2)CC1	n	n	n	n	n	n
Cc1ccc(-n2nc(CO)c(C(=O)NC(C)CCCc3ccccc3)n2)cc1 (stereo not given)	x	u	21µM	x	x	x
O=C1[C@H]2[C@@H](c3ccc(C(F)(F)F)cc3)N[C@]3(CCCN(Cc4ccc(F)cc4)C3=O)[C@H]2C(=O)N1Cc1ccccc1	n	u	u	n	u	n
COc1ccc(-n2nc(C(=O)NCC(=O)NC(C)C)c3ccccc3c2=O)cc1Cl	n	n	u	n	n	n
CSc1nnc(-c2cc3c(-c4ccccc4)nn(C)c3s2)n1C	n	u	23µM	n	u	n
CCN(CC(=O)Nc1ccccc1C(F)(F)F)C(=O)C1=COCCO1	n	n	n	n	n	n
CC(C)(C)OC(=O)NCCC(=O)N/N=C/c1ccc2nccnc2c1	n	n	n	n	n	n
CCOC(=O)c1c(-c2ccc(OC)c(OC)c2)csc1NC(=O)c1ccccc1F	n	n	n	x	n	x
Cc1cccc(-c2cnc(C(O)Cc3ccccc3)[nH]2)c1 (stereo not given)	u	16µM	u	u	u	u
Cn1c(=O)c2c(nc(N3CCCCCC3)n2Cc2cccc3ccccc23)n(C)c1=O	18.4µM	u	25.9µM	n	u	n
COc1cc2nc(N3CCNCC3)nc(N)c2cc1OC	u	n	n	n	n	n
O=C(Cc1ccc(NC(=O)C2CCCN(C(=O)c3ccccc3)C2)cc1)Nc1ccc(C(=O)N2CCOCC2)cc1 (stereo not given)	n	u	u	n	u	n
O=C(NO)c1ccccc1	x	24.3µM	21.7µM	x	x	x
COc1ccc(-n2ccc(-c3sc(NCc4cc(OC)c5c(c4)OCO5)nc3C)n2)cc1	x	n[9.04 µM]	u	x	x	x
COc1ccc(C(=O)C2CCCN(Cc3cccn3-c3ccccn3)C2)cc1F (stereo not given)	n	16µM	15µM	n	n	u
CC1(C)Cc2c(cnn2-c2ccccc2)C(=O)/C1=N\NC(=O)c1ccccc1O	n	n	n	n	n	n
COc1cc(/C=N/NC(=O)c2nc(-c3ccccc3)n(-c3ccccc3)n2)ccc1O	n	n	n	n	n	n
Cc1ccc(S(=O)(=O)N2CCN(c3cc(-c4cccs4)nc4ccccc34)CC2)cc1	n	n	n	x	n	x
C[C@@H]1CN([C@H](C)CO)S(=O)(=O)c2ccc(C#Cc3ccccc3F)cc2O[C@H]1CN(C)C(=O)c1ccc2c(c1)OCO2	u	18µM	6.5µM	u	u	u
C=C(C)COc1ccc(-c2[nH]ncc2-c2ccccc2OC)c(O)c1	u	26µM	26µM	18µM	u	18µM
COc1ccc(S(=O)(=O)N(CC(=O)NCc2ccncc2)c2ccc(C)cc2)cc1Br	n	n	n	n	n	n
COc1cccc(Cn2c(=O)c(C)nc3cnc(Nc4ccccc4)nc32)c1	x	n	u	x	x	x
COc1cc(-c2oc3ccc(C)cc3c(=O)c2O)cc(OC)c1OC	u	5.8µM	u	x	23µM	x
CCOC(=O)c1ccc(NC(=O)Cn2nc(C)c3nn(-c4ccc(Cl)cc4)c(C)c3c2=O)cc1	x	n	u	x	x	x
O=C(NCCOc1ccccc1F)c1cc([N+](=O)[O-])ccc1N1CCOCC1	u	5.2µM	3.7µM	6.5µM	n	8.2µM
CN(C)c1ccc(NC(=O)CSC2=Nc3ccccc3C3=NC(CCC(=O)NCc4cccs4)C(=O)N23)cc1 (stereo not given)	n	u	u	x	n	x
